Rows were chosen to be rich in hits. Some 4.1% of all compounds tested hit in one or more screens of this group.
MITF TRPM1 inh – inhibitors of MITF-dependent TRPM1 promoter reporter, primary screen, cell-based, SK-MEL-5, single point, luciferase; SK-MEL-5 TRPM1 promoter luciferase, 24 h; inhibition, % at 12.5 µM; 330,000 compounds, 0.83% hits;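 active means mean inhibition across replicates of 60% or more, whatever share of single replicates reaches that level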
Peg3 prom inh-1 – Peg3 promoter-driven luciferase inhibitors, primary screen, cell-based, HeLa, luciferase luminescence. HeLa PEG-Prom luciferase reporter, overnight. AID 588405, 2011. 360,000 compounds, 1.7% hits. inhibition, % at 20 µM;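 active means inhibition of at least 50% at 20 µM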
Shn3 3UTR inh – reduction of Shn3 3'UTR firefly luciferase signal, primary screen, Schnurri-3 inhibitor project, cell-based, Clone20 osteoblasts, set 2; Clone20 osteoblast Shn3 3'UTR firefly luciferase, 24 h; inhibition, % at 12.5 µM; 360,000 compounds, 0.52% hits;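 active means mean inhibition of at least 75% with every replicate also reaching 75%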
TROY signal inh – inhibitors of TROY-driven NF-kB signaling, primary screen, Q293 LMP1-TROYcd cells, NF-kB luciferase, uHTS | Q293 LMP1-TROYcd NF-kB luciferase reporter, 4 h | AID 1347056, 2019 | inhibition, % at 10 µM | 360,000 compounds, 0.98% hits;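 active means compounds whose plate-normalised and pattern-corrected inhibition of the luciferase reporter signal at the single screening dose is 50% or more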
TWEAK-Fn14 inh – inhibitors of TWEAK-Fn14 signaling, primary screen, luciferase reporter cells, uHTS; TWEAK-stimulated Fn14 reporter cells, luciferase luminescence, 8 h; 360,000 compounds, 2% hits; inhibition, % at 10 µM; in the data active means inhibition above about 50%
EBV LMP1 NFkB – EBV LMP1-driven NF-kappaB luciferase reporter inhibitors, primary screen, cell-based, luminescence, single point | 350,000 compounds, 0.69% hits | inhibition, % at 12.5 µM | LMP1-induced NF-kappaB luciferase reporter cells | AID 504558, 2011; in the data active means inhibition above about 41%
Peg3 prom inh-2 – Peg3 promoter reporter inhibitors, retest, confirmation, cell-based, HeLa, luciferase reporter, single concentration | 1,300 compounds, 84% hits | HeLa PEG-Prom luciferase reporter, luminescence, overnight | shares compounds with Peg3 prom inh-1 | inhibition, % at 20 µM;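 active means at 20 µM dose, 40% or more inhibition averaged across four replicates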
Hits are given with their value; – = inactive; ? = inconclusive; · = not tested or not shown.

SMILES	MITF TRPM1 inh	Peg3 prom inh-1	Shn3 3UTR inh	TROY signal inh	TWEAK-Fn14 inh	EBV LMP1 NFkB	Peg3 prom inh-2
Oc1ccc(/C=N\Nc2cc(N3CCOCC3)nc(N3CCOCC3)n2)c(O)c1	–	–	–	–	–	–	·
OCC[C@@H]1C[C@@H](O)[C@H](O)[C@]2(CCc3ccccc3CO2)O1	–	–	–	–	–	–	·
COc1cc(C(O)c2nc(-c3cc4ccccc4o3)cs2)ccc1F (centres undefined)	·	–	–	–	–	·	·
C=CCN=C1NN=C(c2cc(C)n(CC=C)c2C)CS1	83.8	74.2	–	–	–	53.1	82.2
COc1ccc(CNn2c(-c3cccc(C)c3)nc3ccccc3c2=O)cc1OC	–	57	–	–	–	–	–
COc1ccc(CNc2ncc(-c3cccc([N+](=O)[O-])c3)n2C)c(OC)c1OC	–	–	–	–	–	–	·
O=C(NCCc1ccccc1)c1ccc2c(c1)OCCCO2	91.7	107.8	?	83.7	101.2	85.2	94.5
Cc1c(C)c2ccc(OCC(=O)Nc3ccccn3)c(C)c2oc1=O	87	93	94	82	103	–	84
CC(=O)Nc1ccc(S(=O)(=O)N(Cc2ccco2)Cc2cc3ccccc3[nH]c2=O)cc1	–	60	–	–	–	–	55
O=C(O)c1ccc(-c2nnc(-c3ccccc3)o2)cc1	–	–	–	–	–	–	·
COc1ccc(NC(=O)C2(C)CCN2CCOc2ccc(C)cc2)cc1OC (centres undefined)	·	–	–	–	–	·	·
COc1nc(=O)n(C2CCCO2)cc1C (centres undefined)	–	–	–	–	–	–	·
Cc1ccc(S(=O)(=O)CCC(=O)OCC(=O)NC2CCS(=O)(=O)C2)cc1 (centres undefined)	–	–	–	–	–	–	·
CC(CCc1ccccc1)NC(=O)COC(=O)c1ccc(S(C)(=O)=O)c([N+](=O)[O-])c1 (centres undefined)	–	102.2	96.7	69.6	71.1	–	97.0
O=C(c1c[nH]c(C(=O)C(Cl)(Cl)Cl)c1)c1ccc(F)cc1F	–	–	–	–	–	–	·
CC(NNC(=S)N1CCN(c2ccccn2)CC1)c1nccc2ccccc12 (centres undefined)	86	92	93	–	–	72	87
O=c1c2[nH]c3ccccc3c2ncn1CCC1=CCCCC1	–	–	–	–	–	–	·
O=C(O)c1cnccn1	–	–	–	–	–	–	·
O=C(CN1CCCC1)Nc1ccc(-c2nc3cc(NC(=O)CN4CCCC4)ccc3o2)cc1	–	71.5	–	52.8	–	–	92.3
O=C(C[C@H]1C[C@H](C(=O)N2CCOCC2)[C@@]2(CCC3CCCC3)c3[nH]c4ccc(Cl)cc4c3CCN2C1=O)NCCN1CCOCC1	–	50.1	–	–	–	–	–
Cc1[nH]n2c(=O)cc(C(C)(C)C)nc2c1-c1ccccc1	–	54.5	–	–	–	–	50.5
CN(C)c1ccc(/C=N/NC(=O)c2nnn(-c3nonc3N)c2COc2ccc(F)cc2)cc1	–	86.9	–	–	–	–	50.8
O=C1CCC2S/C(=C/Nc3ccc(C(F)(F)F)cc3)C(=O)N12 (centres undefined)	86	67	–	–	86	51	89
CC(=O)[C@H]1CC[C@H]2[C@@H]3CCC4=CC(=O)CC[C@]4(C)[C@H]3[C@H](O)C[C@]12C	–	–	–	–	–	–	·
CCN(CC)C(=O)c1ccc(COc2ccc(Cl)c(C)c2)o1	–	–	–	–	–	–	·
SMILES	MITF TRPM1 inh	Peg3 prom inh-1	Shn3 3UTR inh	TROY signal inh	TWEAK-Fn14 inh	EBV LMP1 NFkB	Peg3 prom inh-2
Cc1ccc(Cn2c(=N)n(CC(=O)c3ccccc3)c3ccccc32)cc1	–	92	–	–	–	–	86
COc1ccccc1S(=O)(=O)N(C)C[C@@H]1OCc2cn(nn2)CCCC(=O)N([C@H](C)CO)C[C@H]1C	·	–	–	–	–	–	·
CCN(CC)S(=O)(=O)c1cccc(C(=O)N/N=C(\C)c2ccc(O)cc2O)c1	70.9	52.4	93.5	–	–	–	65.2
O=C(CN1C(=O)CC(c2ccco2)Sc2ccccc21)NCC1CCCO1 (centres undefined)	–	–	–	–	–	–	·
COc1ccc(S(=O)(=O)N2CCCCCC2)cc1NC(=O)Cc1n[nH]c(=O)c2ccccc12	–	–	–	–	–	–	·
CS(=O)(=O)Nc1cccc(NC(=O)C2Cc3c(-c4cccc(F)c4)ccnc3O2)c1 (centres undefined)	·	66.2	–	–	–	·	64.3
COc1cccc(NC(=O)c2cc(-c3ccccn3)nc3ccccc23)c1	–	–	–	–	–	–	·
O=C(CCN1C(=O)/C(=C/c2ccc(F)cc2)SC1=S)N[C@@H](CO)Cc1ccccc1	–	79	–	–	–	–	72
O=Nc1c(O)ccc2cc(S(=O)(=O)O)ccc12	–	61.9	–	–	–	–	68.2
COc1ccc(-c2nc3c(c(SCC(=O)N4CCOCC4)n2)Cc2c(CO)cnc(C)c2O3)cc1	–	54	–	–	–	–	40
O=C(COc1ccc(S(=O)(=O)N2CCOCC2)cc1)NCCN1CCOCC1	–	–	–	–	–	–	·
CCN(CC)CCC(c1ccc(N(C)C)cc1)c1c(OC)cc(OC)c2c(-c3ccccc3)cc(=O)oc12 (centres undefined)	–	83.5	–	–	–	–	–
OC(c1ccccc1)c1ccncc1 (centres undefined)	–	–	–	–	–	–	·
COc1ccc(N=CC2=C(O)c3ccccc3C2=O)c(OC)c1	76	74	–	83	102	57	–
COC(=O)c1ccccc1S(=O)(=O)N(Cc1ccco1)Cc1cc2cc(OC)ccc2[nH]c1=O	–	–	–	–	–	–	·
COc1cccc(-c2cccc(-c3nc(C(=O)Nc4ccc(-c5ccccc5)cc4)cc4c3[C@H](CCO)N(S(=O)C(C)(C)C)C4)c2)c1 (some centres undefined)	·	78.0	–	–	–	·	–
O=C(NCc1ccco1)c1sc(=S)n2c1[nH]c(=O)c1ccccc12	–	–	–	–	–	–	·
O=C(CCl)Nc1cccc(-c2cnc3ccccc3n2)c1	72.5	78.6	–	–	84.8	–	92.3

Screening data from PubChem.
